Compound activity deposited in PubChem BioAssay by The Scripps Research Institute Molecular Screening Center.
Compounds with a hit are over-represented: about 5.7% of the library has one in this group of screens.
DAX1 inh-1: DAX1 (NR0B1) inhibitors, primary screen, cell-based, HEK293, Gal4-DAX1, luciferase luminescence | HEK293 Gal4-DAX1 luciferase reporter | AID 504766, 2011 | inhibition, % at 6.75 µM | 0.99% of 340,000 active | Nuclear receptor subfamily 0 group B member 1 (Homo sapiens), P51843;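 active = inhibition above the mean over all tested compounds plus 3 SD, cut at about 4.2% in these data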;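 note: 0% = DAX1-transfected cells with DMSO and 100% = empty-vector control cells with DMSO; inhibition shows as a rise in luminescence from relieved DAX1 repression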
Target sequence (P51843 207-470 limits assumed): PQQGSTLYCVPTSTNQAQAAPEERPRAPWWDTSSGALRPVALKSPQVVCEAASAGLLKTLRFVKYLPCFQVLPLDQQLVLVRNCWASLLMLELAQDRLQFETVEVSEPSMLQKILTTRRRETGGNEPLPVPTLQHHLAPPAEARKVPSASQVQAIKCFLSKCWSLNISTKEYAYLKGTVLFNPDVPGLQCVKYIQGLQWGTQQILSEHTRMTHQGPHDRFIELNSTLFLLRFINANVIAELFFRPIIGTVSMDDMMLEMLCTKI
ssDAF12 agonist: S. stercoralis DAF-12 nuclear receptor activators, primary screen, cell-based, luminescence, HEK293, GRIP1 co-expression, lit1-tk-luc; Nuclear hormone receptor DAF-12 (Strongyloides stercoralis); activation, % at 6.8 µM; 1% of 370,000 active; HEK293 ssDAF-12/GRIP1 lit1-tk-luc reporter; % of 3 µM dafachronic acid response;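 active = activation above the mean over all tested compounds plus 3 SD, cut at about 0.9% in these data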;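 note: 0% = DMSO-only wells and 100% = 3 µM delta7-dafachronic acid wells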
AHR activator: AHR activators, primary screen, cell-based, luminescence, luciferase reporter, human. Aryl hydrocarbon receptor (Homo sapiens), P35869. AHR-responsive luciferase reporter cells. activation, % at 5 µM. 2.5% of 320,000 active. AID 2796, 2010; in the data active = activation above about 47%;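 note: 0% = vehicle wells and 100% = reference agonist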
DAX1 inh-2: DAX1 (NR0B1) inhibitors on StAR promoter, primary screen, cell-based, luminescence, SF-1 (NR5A1), full-length DAX-1 | HEK293T StAR-luciferase reporter, SF-1/DAX-1 repression relief | inhibition, % at 6.8 µM | 1.1% of 370,000 active;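 active = inhibition above the mean over all tested compounds plus 3 SD, cut at about 3.6% in these data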;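 note: 0% = DAX-1 cells with DMSO and 100% = cells lacking DAX-1 with DMSO; higher inhibition means more luminescence from relief of DAX-1 repression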
hgDAF12 agonist: H. glycines DAF-12 receptor agonists, primary screen, cell-based, luminescence, HEK293, GAL4 fusion, UAS-luciferase; Nuclear hormone receptor DAF-12 (Heterodera glycines), GAL4 fusion; HEK293 GAL4-hgDAF12 UAS-luciferase reporter, agonist luminescence; normalized to butyrate control; activation, % at 6.8 µM; 1.8% of 370,000 active; AID 687014, 2013;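 active = activation above a cutoff set at the mean of all screened compounds plus 3 SD, cut at about 10% in these data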;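 note: 0% = DMSO wells and 100% = sodium butyrate wells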
hcDAF12 agonist: H. contortus DAF-12 nuclear receptor activators, primary screen, cell-based, luminescence, HEK293, lit1-tk-luc reporter | HEK293 hcDAF-12 lit1-tk-luc reporter; 0% DMSO, 100% Δ7-dafachronic acid | activation, % at 6.8 µM | 1.4% of 370,000 active;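 active = activation above the mean of all tested compounds plus 3 SD, cut at about 5.5% in these data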;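 note: 100% = response to 3 µM Δ7-dafachronic acid high control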
DAX1 inh confirm: DAX1 (NR0B1) inhibitors relieving SF-1 repression, confirmation, cell-based, luminescence, HEK293T, full-length DAX-1, SF-1 activated StAR promoter; shares compounds with DAX1 inh-2; HEK293T StAR-promoter luciferase reporter, SF-1/DAX-1 repression; inhibition, % at 6.8 µM; 87% of 2,400 active; AID 652134, 2013;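 active = inhibition above the average of every tested compound plus 3 SD, cut at about 3.8% in these data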;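 note: 0% = DAX-1 cells with DMSO and 100% = no DAX-1 control cells with DMSO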
Target sequence (P51843 whole entry, looked up): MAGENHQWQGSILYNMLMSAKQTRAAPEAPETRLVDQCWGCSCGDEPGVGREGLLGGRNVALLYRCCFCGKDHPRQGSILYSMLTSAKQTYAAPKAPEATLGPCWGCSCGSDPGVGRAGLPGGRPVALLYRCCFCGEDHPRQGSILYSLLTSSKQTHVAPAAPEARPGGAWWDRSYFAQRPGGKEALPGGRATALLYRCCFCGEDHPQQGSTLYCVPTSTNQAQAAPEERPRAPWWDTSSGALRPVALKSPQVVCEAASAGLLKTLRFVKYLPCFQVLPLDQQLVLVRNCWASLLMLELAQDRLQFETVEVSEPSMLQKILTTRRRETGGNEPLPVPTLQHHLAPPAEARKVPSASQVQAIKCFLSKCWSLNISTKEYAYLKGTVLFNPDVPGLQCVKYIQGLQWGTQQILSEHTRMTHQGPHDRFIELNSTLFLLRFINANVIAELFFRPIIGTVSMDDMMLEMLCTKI
SF1 mutant ctr: StAR reporter signal changes without DAX1, counter-screen for DAX1 inhibitor project, cell-based, luminescence, AF-2 mutant SF-1, transactivation. shares compounds with DAX1 inh-2. inhibition, % at 6.8 µM. 78% of 2,400 active. HEK293 StAR-luciferase, SF-1 AF2 mutant;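 active = inhibition above the mean of all tested compounds plus 3 SD, cut at about 3% in these data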;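 note: 0% = DAX-1 transfected cells with DMSO and 100% = cells without DAX-1 with DMSO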
LXRb hcDAF ctr: LXR agonists, Gal4 luciferase reporter, confirmation, counter-screen for hcDAF-12 agonist project, cell-based, luminescence, HEK293, H. contortus campaign; HEK293 Gal4-LXR tk-luc reporter, 24 h; normalized: DMSO 0%, positive control 100%; AID 743027, 2013; 3,400 tested, under 10 active; activation, % at 6.8 µM; shares compounds with hcDAF12 agonist;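 active = mean percent activation of the reporter above a cutoff set as the average over tested compounds plus their standard deviation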
hcDAF12 conf: H. contortus DAF-12 receptor agonists, confirmation, cell-based, luminescence, HEK293, lit1-tk-luc, triplicate | shares compounds with hcDAF12 agonist | 61% of 3,400 active | HEK293 hcDAF-12 lit1-tk-luc reporter; % of Δ7-dafachronic acid response | activation, % at 6.8 µM;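 active = mean activation across triplicate tests above the threshold derived from the earlier primary screen, cut at about 5.5% in these data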;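 note: 0% = DMSO only wells and 100% = 3 µM Δ7-dafachronic acid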
hgDAF12 ag: H. glycines DAF-12 receptor agonists, confirmation, cell-based, luminescence, HEK293, GAL4-LBD fusion; shares compounds with hgDAF12 agonist; HEK293 GAL4-hgDAF12 luciferase reporter, agonist mode; percent of butyrate response; activation, % at 6.8 µM; 80% of 3,300 active;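 active = mean activation over triplicate wells above the hit cutoff derived from the earlier primary screen, cut at about 11% in these data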;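 note: 0% = DMSO low control and 100% = 2 mM sodium butyrate high control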
LXR ag 2: LXR agonists, Gal4 luciferase reporter, confirmation, counter-screen for hgDAF-12 agonist project, cell-based, luminescence, HEK293, H. glycines campaign. 3,300 tested, under 10 active. shares compounds with hgDAF12 agonist. 24 h. activation, % at 6.8 µM;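 active = mean activation of the triplicate above a set limit carried over from the primary screen, none filed active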
* hit, by the source's call; / = no result given.

SMILES | DAX1 inh-1 | ssDAF12 agonist | AHR activator | DAX1 inh-2 | hgDAF12 agonist | hcDAF12 agonist | DAX1 inh confirm | SF1 mutant ctr | hgDAF12 ag | LXR ag 2 | others
Clc1ccc(OCc2nc3ccccc3[nH]2)cc1 | 2 | 0 | -3 | 4.7* | 23* | 2 | 9.8* | 9.3* | 10 | 1
O=c1oc2cc(O)ccc2cc1-c1nc2c(s1)CCc1ccccc1-2 | 1 | -2 | 14 | 0 | 2 | 4 | / | / | / | /
COc1ccc(NC(=O)c2ccc(NC(=O)c3cccs3)cc2)cc1 | 0 | -1 | -1 | 1 | 0 | -2 | / | / | / | /
CCCCNS(=O)(=O)CCNCc1ccc(OC)cc1 | 0 | -1 | / | 0 | 1 | -1 | / | / | / | /
CCc1c(C(=O)C(C)O)c2n3c1CCC[C@@H]3CC2 (some centres not stated) | / | 0 | / | / | 3 | 0 | / | / | / | /
O=C(/C=C/c1ccc(O)c(O)c1)NC(=O)c1ccccc1O | 0 | 0 | 1 | 4.6* | 15* | 6.5* | 8.1* | 4.0* | 13* | 0
CC1CC1C(=O)OCc1cc(=O)n2cc(Br)ccc2n1 (configuration not stated) | 2 | 0 | -2 | 2 | 9 | 0 | / | / | / | /
CN(C)c1ccc(N=Nc2nccs2)cc1 | 0 | 2.2* | / | 7.0* | 18* | 9.7* | 16* | 5.9* | 20* | 1 | LXRb hcDAF ctr=2;hcDAF12 conf=11*
c1ccc2c(-c3csc(-c4ccncc4)n3)c[nH]c2c1 | -1 | 1.6* | 58* | 1 | 28* | 13* | / | / | 15* | 0 | LXRb hcDAF ctr=1;hcDAF12 conf=14*
O=C(N/N=C/c1cccs1)c1ccc2ncccc2c1 | 1 | -1 | 5 | 0 | 2 | 1 | / | / | / | /
CCOc1cc(CNc2ccc(N3CCCC3)cc2)cc(Cl)c1OC | 0 | 0 | 16 | -2 | -4 | 0 | / | / | / | /
CCc1ccc(S(=O)(=O)Nc2ccc(-c3ccc4nncn4n3)cc2)s1 | 1 | -1 | 0 | 0 | -3 | -2 | / | / | / | /
O=C(CCC(=O)OCCOc1ccccc1)OCCOc1ccccc1 | / | -1 | / | 1 | -3 | -1 | / | / | / | /
CCOC(=O)c1sc(NC(=O)c2ccco2)nc1C | 1 | -1 | 10 | 1 | -1 | 2 | / | / | / | /
c1ccc(CSc2ncnc3c2ncn3C2CCCCO2)cc1 (configuration not stated) | 4 | 0 | / | 5.1* | 14* | 2 | 6.3* | 3.5* | 12* | 0
CCOC(=O)C1=C(C)C(c2ccc(OC)cc2OC)NC(=O)N1 (configuration not stated) | 0 | -1 | -3 | 0 | -1 | 0 | / | / | / | /
COc1ccccc1OCCNC(=O)c1ccc2c(c1)OCCO2 | 1 | 0 | 25 | 7.8* | 17* | 5 | 8.9* | 6.0* | 14* | 1
CCN(CC(=O)NC(C)C)C(=O)[C@@H](NC(=O)c1ccco1)C(C)C | 1 | 0 | -1 | 1 | 4 | 2 | / | / | / | /
O=C(Nc1ncccc1O)c1ccc(OCC2CCCO2)cc1 (configuration not stated) | 2 | 0 | 0 | 18* | 28* | 5 | 14* | 5.7* | 27* | 1
COc1cc(SC)ccc1C(=O)Nc1ccc2c(c1)OCCO2 | 0 | 1 | -1 | 4.7* | 14* | 8.2* | 9.2* | 3.6* | 16* | 1 | LXRb hcDAF ctr=2;hcDAF12 conf=7.2*
O=C1CC2(CCN(C(=O)c3cccc(Cl)c3)CC2)Oc2ccccc21 | 1 | 0 | 10 | 0 | -2 | 1 | / | / | / | /
O=C(C=NNc1ccccc1)c1ccccc1 | 4.5* | 1.8* | / | 7.3* | 29* | 12* | 17* | 9.1* | 24* | 1 | LXRb hcDAF ctr=2;hcDAF12 conf=12*
Cc1ccc2nc(-c3ccc(NC(=O)CN4C(=O)c5ccccc5C4=O)cc3)sc2c1 | 2 | 2.2* | 8 | 5.4* | 19* | 14* | 15* | 7.4* | 16* | 1 | LXRb hcDAF ctr=1;hcDAF12 conf=8.3*
COc1ccc2nc(Nc3ccccc3OC)sc2c1 | 0 | 1.6* | 22 | 6.4* | 20* | 11* | 17* | 10* | 22* | 1 | LXRb hcDAF ctr=2;hcDAF12 conf=8.7*
CN(C)c1ccc(N=Nc2ccccc2C(=O)OCC(=O)N2CCCC2)cc1 | 0 | -2 | 10 | 0 | 4 | -1 | / | / | / | /
O=C(Nc1cccc(Cl)c1)Nc1ccccc1C(=O)O | -1 | -1 | 17 | 4.7* | 14* | 5 | 11* | 7.6* | 15* | 1
